High-throughput results as filed in PubChem BioAssay.
CRFR2-BP antag = CRF-BP/CRF-R2 complex antagonism. HEK293 CRF-R2/CRF-BP, CRF-induced calcium fluorescence. inhibition, % at 11.8 µM. 0.59% of 350,000 active. AID 588475;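 active = inhibition of the ligand-induced calcium signal above about 50% at the single tested concentration, limit read from the data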
ABCB6 inh MLPCN = human ABCB6 transporter inhibition; Q9NP58; K562-ABCB6 porphyrin accumulation, flow cytometry, 1 h; hits give low values; fluorescence ratio to DMSO, % at 10 µM; 0.19% of 360,000 active; AID 602162;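 active = fluorescence ratio to DMSO below 75%, the collection mean minus 3 SD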;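 note: signal is porphyrin accumulated inside mitochondria; 100% equals median channel fluorescence of DMSO control wells; lower ratio means ABCB6 inhibition with less porphyrin fluorescence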
MEKK2mut PB1 HTS = signal of MEK5 binding to mutant human MEKK2 PB1 domain; 0.35% of 290,000 active; percent response, % at 10 µM; bead flow cytometry, Alexa488-MEK5 binding to MEKK2 mutant; in the data active = percent response above about 24%, passing the limit was not always enough
MEKK2wt PB1 HTS = raises or lowers MEK5 binding to wildtype human MEKK2 PB1 domain | Q9Y2U5 | bead flow cytometry, Alexa488-MEK5 binding to MEKK2 WT; actives lie on both sides | binding response (% of control), % at 10 µM | 1.1% of 290,000 active; in the data active = binding response below about 67% or above about 130%
CRFBP-R2 agonist = agonists of human CRF-binding protein/CRF-R2 receptor complex; HEK293 CRF-R2/CRF-BP, calcium dye fluorescence (FLIPR); percent of saturating CRF peptide response; activation, % at 13.2 µM; 0.46% of 350,000 active; AID 588473;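 active = activation of at least 50%, plus an integration ratio under a set limit after plate pattern correction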;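 note: plate controls were neutral control wells without compound for no effect and CRF at EC100 for full effect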
MEKK3 PB1 HTS = raises or lowers MEK5 binding to the human MEKK3 PB1 domain. bead-based flow cytometry, Alexa488-MEK5 binding to MEKK3; actives lie on both sides; 0 = blocked by unlabeled MEK5, 100 = vehicle. binding response (% of control), % at 10 µM. 1.4% of 290,000 active;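 active = binding response more than 3 SD above or below the average of its plate-row segment, actives on both sides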;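 note: Alexa488 bead fluorescence after subtracting the streptavidin-only scavenger bead signal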
MEKK2wt confirm = raises or lowers MEK5 binding to wildtype human MEKK2, retest | shares compounds with MEKK3 PB1 HTS | bead flow cytometry, Alexa488-MEK5 binding to MEKK2 WT; actives lie on both sides | binding response (% of control), % at 10 µM | 2.4% of 5,900 active; in the data active = binding response below about 16% or above about 210%; inactive = in between
MEKK2mut confirm = signal of MEK5 binding to mutant human MEKK2, retest. shares compounds with MEKK3 PB1 HTS. bead flow cytometry, Alexa488-MEK5 binding to MEKK2 mutant. percent response, % at 10 µM. 2% of 5,900 active; in the data active = percent response mostly above about 71%, no sharp cut-off; inactive = mostly below about 38%;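 note: higher means compound restores mutant binding toward wildtype level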
MEKK3 confirm = MEKK3-MEK5 PB1 inhibition, single concentration confirmation. shares compounds with MEKK3 PB1 HTS. bead flow cytometry, Alexa488-MEK5 binding to MEKK3; hits give low values. binding response (% of control), % at 10 µM. 1.8% of 5,900 active. AID 1894;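 active = binding response below 72% of control, or above a set upper limit, though filed actives all read lower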;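 note: 100% = DMSO only wells and 0% = binding blocked by excess unlabeled MEK5; lower values mean stronger disruption of MEK5 binding to MEKK3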
* marks the source's active call; other numbers are inactive results; · = no result shown; [ ] = remark or other dose. Sampled rows, rich in hits. Any-hit rate of the full collection: about 2.9%.

SMILES	CRFR2-BP antag	ABCB6 inh MLPCN	MEKK2mut PB1 HTS	MEKK2wt PB1 HTS	CRFBP-R2 agonist	MEKK3 PB1 HTS	MEKK2wt confirm	MEKK2mut confirm	MEKK3 confirm
CNC(=S)N/N=C/c1ccccc1Cl	15	101	0	108	-1	142*	102	-1	102
CC1(C(=O)NCc2ccccn2)C=CCN1C(=O)c1ccccc1 (stereo not given)	4	97	1	65	-1	50*[inhibitor]	114	12	110
CN1CCN(CC/C=C2/c3ccccc3Sc3ccc(S(=O)(=O)N(C)C)cc32)CC1	4	98	19	143*	-1	78	127	10	101
CCOC(=O)c1nc2ccccc2c(C)c1C	28	100	7	103	0	99	·	·	·
CS(=O)(=O)N1CCN(C(=O)COc2ccc3ccccc3c2)CC1	64*	92	29	113	0	132*	100	-7	105
Cc1c(C(=O)NC2CCCc3ccccc32)oc2ccc(S(=O)(=O)N3CCOCC3)cc12 (stereo not given)	-22	94	-3	84	-1	82*[inhibitor]	101	0	101
Cc1ccc(C2=N/C(=C/c3cccs3)C(=O)N2Nc2ccccc2)cc1	-60	101	-15	52*[inhibitor]	4	81	55	-18	91
CCN(CC)C(=O)Cn1c(C)c(/C=C/c2cc[n+](C)cc2)c2ccccc21	-7	292	-5	99	30	99	·	·	·
CCCCC(=O)N(c1ccc(C(=O)O)cc1)c1nc(-c2ccc(Cl)cc2)c(CC)s1	49	96	-60	3.0*[inhibitor]	2	3.0*[inhibitor]	93	-7	104
O=C(CN1CCc2ccccc2C1)Nc1ccc(F)cc1	-4	99	0	109	0	102	·	·	·
Cc1ccc(C(=O)N/C(=C\c2cccs2)C(=O)NCCc2c[nH]c3ccccc23)cc1	3	97	0	104	-1	129*	97	-3	103
COc1ccc(NC(=O)CC2C(=O)N(c3ccc(Cl)cc3)C(=S)N2CCc2ccccn2)cc1 (stereo not given)	-14	97	0	104	0	130*	101	-7	100
CCOc1cc(/C=N/Nc2nc(-c3cccs3)c(NC(C)=O)s2)ccc1O	4	96	4	96	-4	103	·	·	·
CC(C)(C)c1ccc(C(O)CCCN2CCC(C(O)(c3ccccc3)c3ccccc3)CC2)cc1 (stereo not given)	-24	94	24*	212*	0	84	142	33	107
C#CCOCCOCCOCCNc1nc(N2CCN(C(=O)[C@H](CCCCN)n3cc([C@@H](N)C(C)CC)nn3)CC2)nc(N2CCN(C(=O)[C@H](Cc3ccc(O)cc3)n3cc([C@@H](N)CC(C)C)nn3)CC2)n1 (stereo not given in full)	-10	97	43	158*	1	110	135	22	107
COc1ccccc1NC(=O)C(=O)NNS(=O)(=O)c1ccc2ccccc2c1	5	96	31	118	-2	131*	103	5	101
COc1ccc(NC(=O)C2(C)Cc3c(-c4ccc(NC(C)=O)cc4)ccnc3O2)cn1 (stereo not given)	·	102	·	·	·	·	·	·	·
CCCN1C(=O)SC(CC(=O)Nc2ccccc2C)C1=O (stereo not given)	-9	95	3	106	0	95	·	·	·
CC(C)[C@H](NC(=O)[C@@H]1Cc2ccccc2CN1C(=O)OC(C)(C)C)C(=O)NCC1CCCO1 (stereo not given in full)	21	91	0	95	1	98	·	·	·
CC(=O)CSc1nnc2c3ccccc3nc(C(C)(C)C)n12	15	91	-15	63*[inhibitor]	-4	73*[inhibitor]	101	-4	101
Cc1onc(-c2ccccc2Cl)c1C(=O)NCCn1c(C)cc2ccccc21	28	105	-31	·	-2	71*[inhibitor]	98	-7	98
O=C(NNCC(O)COc1ccccc1)c1ccccc1 (stereo not given)	4	97	0	105	0	138*	91	-6	101
Cc1ccc(C)c(NC(=O)C(=O)NCCc2c[nH]c3ccccc23)c1	-25	95	-16	35*[inhibitor]	0	34*[inhibitor]	102	2	107
CCC(CC)C(=O)Nc1cc(C(=O)OC)ccc1C(=O)OC	-9	97	1	113	0	194*	97	-1	105
CN1CCN(c2ccc(Cl)cc2NC(=O)c2cccc(S(=O)(=O)N(C)C)c2)CC1	4	96	19	126	-2	105	·	·	·
SMILES	CRFR2-BP antag	ABCB6 inh MLPCN	MEKK2mut PB1 HTS	MEKK2wt PB1 HTS	CRFBP-R2 agonist	MEKK3 PB1 HTS	MEKK2wt confirm	MEKK2mut confirm	MEKK3 confirm
CCN1C(=O)/C(=C\c2cn(-c3ccccc3)nc2-c2cccnc2)SC1=S	-18	103	-6	85	11	103	·	·	·
O=C(Cn1c(=O)oc2ccc(Cl)cc21)Nc1ccon1	-18	99	-1	98	0	99	·	·	·
COc1cc(S(=O)(=O)NCc2ccc(F)cc2)ccc1-n1cnnn1	-14	91	0	103	1	101	·	·	·
O=C(NCc1ccccn1)c1ccc(Cn2c(=S)[nH]c3ccc(Br)cc3c2=O)cc1	-1	100	-7	91	-1	97	·	·	·
CCOC(=O)c1c(C)[nH]c(C)c1S(=O)(=O)N1CCCCC1	-14	98	-4	92	0	97	·	·	·
O=S(=O)(NCCOc1ccc(F)cc1)c1ccc2c(c1)OCCO2	3	96	-18	2.0*[inhibitor]	-7	2.0*[inhibitor]	107	1	107
CSc1ccc(/C=N/N2CCN(Cc3ccc(Cl)cc3)CC2)cc1	-7	94	-46	4.0*[inhibitor]	0	3.0*[inhibitor]	105	-1	103
COc1ccc2c(c1)CCc1cn3nc(C)cc3nc1-2	2	87	-90	104	-1	8.0*[inhibitor]	96	-1	100
O=S(=O)(c1ccccc1)c1nc(-c2cccc(Cl)c2)oc1N1CCOCC1	-2	101	2	98	-1	98	·	·	·
CCOc1cnn(-c2cc(Oc3ccc(C)cc3)ncn2)c(=O)c1Cl	7	101	8	105	-1	104	·	·	·
CC(C)COc1ccc(CN=C(N)N=C(N)N)cc1Cl	-19	103	25	139*	-2	106	112	1	89
